Screen size: about 370,000 compounds; about 2,300 (0.62%) were called active.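 How the source made its calls: active means lowest replicate activation of at least 40%, so every replicate reaches that level; inactive means the rest.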 The full list was thinned out, with actives kept by preference.

The experiment is described as follows: GLuc luminescence reporter in INS-1E cells, primary screen for activators of glucose-dependent secretion of insulin (AID 743287).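 Further: 0% = median of neutral control wells and 100% = median of IBMX positive control wells.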 The following applies: INS-1E GLuc reporter insulin secretion, 2-3 h, at 16.6 µM, active compounds read high.
For `CC1CN(C(=S)Nc2ccc(Br)cc2Cl)CC(C)O1` (stereo unspecified), the activation was -10.5% (inactive). Next, `COc1ccc(-c2ccccc2C2Cc3nnccc3CN2C(=O)Nc2ccccc2)cc1` (stereo unspecified): 60.4% (active). Next, `Cc1cccc(C)c1NC(=O)C1CCCN1C(=O)OC(C)(C)C` (stereo unspecified): 2.21% (inactive).

Regarding `O=C(CC1CC1)N1[C@@H](CO)[C@H](c2ccccc2)C12CN(Cc1cccnc1)C2`, the activation was 2.36% (inactive).

On to `CCCCc1nc(NCCN)c(C#N)c2c1CSC(C)(C)C2`, for which the activation was 44.2% (active). Next, `CN(CC(=O)Nc1ccc(C(N)=O)cc1)S(=O)(=O)c1ccc2c(c1)OCCO2`: -7.44% (inactive); `O=C(/C=C/c1ccc(Cl)cc1)Nc1ccc(Br)cn1`: 3.4% (inactive); `C[C@@H]1CN([C@H](C)CO)C(=O)Cc2cc(NC(=O)Nc3ccc(C(F)(F)F)cc3)ccc2O[C@@H]1CN(C)S(=O)(=O)c1ccccc1`: 7.64% (inactive). Consider `CCOC(=O)c1cc(C(=O)Nc2ccc(S(=O)(=O)Nc3ccc(OC)cc3)cc2)nn1C`, for which the activation is 17% (inactive). Turning to `COc1ccc(NC(=O)N[C@H]2C=C[C@H](CC(=O)NCc3ccccn3)O[C@H]2CO)cc1`, the activation was 15.4% (inactive). As for `Cc1cc(C)c2oc(C(=O)Nc3ccc(S(=O)(=O)Nc4nccc(C)n4)cc3)cc(=O)c2c1`, the activation was 74.6% (active). Next, `Cc1noc(C)c1NC(=O)N(C)C[C@@H]1OCCCC[C@@H](C)Oc2ccc(NC(=O)C3CCCCC3)cc2C(=O)N([C@@H](C)CO)C[C@H]1C`: -7.43% (inactive); `N#Cc1ccc(-c2ccc([C@@H]3[C@H]4CNC[C@@H]3N4Cc3ccc4c(c3)OCO4)cc2)cc1`: 3.4% (inactive); `C[C@H](CO)N1C[C@H](C)[C@@H](CN(C)C(=O)C2CC2)Oc2ncc(C#CC(C)(C)O)cc2C1=O`: 3.22% (inactive).

As to `CCCNC(=O)Nc1ccc2c(c1)OC[C@@H](C)N(CC1CCCC1)C[C@@H](C)[C@H](OC)CN(C)C2=O`, the activation is -11.9% (inactive). As to `CC(=O)Nc1ccc2c(c1)CC(=O)N(C)C[C@H](C)[C@H](CN(C)S(C)(=O)=O)O2`, the activation is 17.7% (inactive).

As for `CSc1ccccc1C(=O)NCc1ccccc1`, the activation is -6.59% (inactive). Next, `C=CCNc1nc(N)c([N+](=O)[O-])c(NC2CCCCC2)n1`: 20.2% (inactive); `C[C@H](CO)N1C[C@H](C)[C@H](CN(C)S(C)(=O)=O)Oc2ncc(C3=CCCC3)cc2C1=O`: 23.9% (inactive); `CO[C@H]1CN(C)C(=O)c2ccc(NC(=O)c3cc(C)on3)cc2OC[C@@H](C)NC[C@@H]1C`: 14.3% (inactive). On to `C=CCn1c(SCc2ccccc2)nc2c1c(=O)[nH]c(=O)n2C`, for which the activation was 52% (active).

These data come from PubChem BioAssay AID743287 (Broad Institute, 2014).
